# Activity calls are given as the source filed them. The rule behind the calls is not given here.
# Target: Botulinum neurotoxin type A (Clostridium botulinum) (UniProt P0DPI0)
# Assay: BoNT/A light chain protease inhibitors, biochemical, multiplex microsphere flow cytometry, validation set (AID 588460)
# Conditions: at 10 µM, active compounds read high
# Botulinum neurotoxin type A (Clostridium botulinum), sequence (P0DPI0 whole entry, looked up): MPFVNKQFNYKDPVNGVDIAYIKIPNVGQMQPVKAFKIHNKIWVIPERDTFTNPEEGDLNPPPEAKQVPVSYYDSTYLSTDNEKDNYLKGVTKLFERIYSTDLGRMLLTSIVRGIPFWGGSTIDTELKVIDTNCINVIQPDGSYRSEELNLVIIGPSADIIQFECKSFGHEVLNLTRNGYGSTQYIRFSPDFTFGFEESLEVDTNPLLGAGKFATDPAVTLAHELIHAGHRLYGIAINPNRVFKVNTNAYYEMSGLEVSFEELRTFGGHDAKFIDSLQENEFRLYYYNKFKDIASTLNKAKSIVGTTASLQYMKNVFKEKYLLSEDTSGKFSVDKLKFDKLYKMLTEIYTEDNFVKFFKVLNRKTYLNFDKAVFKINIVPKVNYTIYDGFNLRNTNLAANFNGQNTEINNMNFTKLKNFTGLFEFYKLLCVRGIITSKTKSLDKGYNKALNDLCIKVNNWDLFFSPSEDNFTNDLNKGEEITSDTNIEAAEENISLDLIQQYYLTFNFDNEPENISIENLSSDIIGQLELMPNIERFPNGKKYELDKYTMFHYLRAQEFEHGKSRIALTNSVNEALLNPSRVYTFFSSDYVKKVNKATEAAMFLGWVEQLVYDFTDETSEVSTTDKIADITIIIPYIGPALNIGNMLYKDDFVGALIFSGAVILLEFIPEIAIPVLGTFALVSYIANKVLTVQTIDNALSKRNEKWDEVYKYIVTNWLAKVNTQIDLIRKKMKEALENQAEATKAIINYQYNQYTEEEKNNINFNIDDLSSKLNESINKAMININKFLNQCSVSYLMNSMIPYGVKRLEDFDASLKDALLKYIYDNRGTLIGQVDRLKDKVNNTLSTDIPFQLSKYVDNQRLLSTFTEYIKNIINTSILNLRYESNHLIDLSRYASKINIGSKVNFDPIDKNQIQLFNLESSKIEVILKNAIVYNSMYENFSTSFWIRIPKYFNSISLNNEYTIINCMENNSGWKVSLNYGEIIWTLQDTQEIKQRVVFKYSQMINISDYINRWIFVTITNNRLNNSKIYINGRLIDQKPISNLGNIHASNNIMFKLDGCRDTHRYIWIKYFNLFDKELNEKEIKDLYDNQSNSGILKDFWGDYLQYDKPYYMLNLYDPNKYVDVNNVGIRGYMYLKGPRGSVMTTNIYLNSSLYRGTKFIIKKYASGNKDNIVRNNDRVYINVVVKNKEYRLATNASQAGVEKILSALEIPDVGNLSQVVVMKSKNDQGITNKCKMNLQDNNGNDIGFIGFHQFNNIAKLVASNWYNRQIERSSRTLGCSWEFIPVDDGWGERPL
row,SMILES,inhibition
1,CN1C(=O)NC(c2ccc(O)cc2)C2=C1CN(c1cccc3ccccc13)C2=O (stereo not given),-1% (inactive)
2,CC[C@]1(O)CC2CN(CCc3c([nH]c4ccccc34)[C@@](C(=O)OC)(c3cc4c(cc3OC)N(C=O)[C@H]3[C@@](O)(C(=O)OC)[C@H](OC(C)=O)[C@]5(CC)C=CCN6CC[C@]43[C@@H]65)C2)C1 (stereo not given in full),0% (inactive)
3,Cc1cc(C(=O)Nc2ccccc2C(=O)N2CCCCC2)ccc1[N+](=O)[O-],2.4% (inactive)
4,O=c1nc2n(c3c1oc1ccccc13)Cc1ccccc1-2,0% (inactive)
5,COc1cc(CC(=O)NCCc2ccc(S(N)(=O)=O)cc2)cc(OC)c1OC,1.6% (inactive)
6,CCCN(CCC)C(=O)C(CCC(=O)O)NC(=O)c1ccccc1 (stereo not given),-0.3% (inactive)
7,CN1CCc2c(n(CC(O)CN(CCO)CCO)c3ccccc23)C1=O (stereo not given),0.2% (inactive)
8,CC1(C)CC(NCc2ccccc2)CCO1 (stereo not given),5.6% (inactive)
9,O=C(O)c1cnccn1,-1.6% (inactive)
10,Cc1cc(OC(C(=O)O)c2ccccc2)c2c(C)c(Cc3ccccc3)c(=O)oc2c1 (stereo not given),-0.1% (inactive)
11,Clc1cc(-c2ccc(/C=N/n3cnnc3)o2)ccc1Br,-0.3% (inactive)
12,CN(C)CCOc1ccccc1Cc1ccccc1,1.6% (inactive)
13,COc1ccc(C2(CCN=Cc3ccc(N(C)C)cc3)CCOC(C)(C)C2)cc1 (stereo not given),1.6% (inactive)
14,CCOC(=O)C1(CCCc2ccccc2)CCN(C2CCN(C(C)=O)CC2)CC1,1.4% (inactive)
15,CN/C(=C/[N+](=O)[O-])NCCSCc1ccc(CN(C)C)o1,0.1% (inactive)
16,COC(=O)C1=C(C)NC(C)=C(C(=O)OC)C1c1ccccc1[N+](=O)[O-],2.2% (inactive)
17,OCCN(CCO)c1nc(N2CCCCC2)c2nc(N(CCO)CCO)nc(N3CCCCC3)c2n1,0.9% (inactive)
18,CN(C)CCC(c1ccc(Br)cc1)c1ccccn1 (stereo not given),-0.7% (inactive)
19,O=c1n(CCCN2CCN(c3cccc(Cl)c3)CC2)nc2ccccn12,-0.2% (inactive)
20,C[C@]12CCC(=O)C=C1[C@H](O)C[C@@H]1[C@@H]2[C@@H](O)C[C@@]2(C)[C@H]1CC[C@]2(O)C(=O)CO,-0.3% (inactive)

row,SMILES,inhibition
1,CC(C)(C)C(=O)NC(=S)NNC(=O)c1ccncc1,2.9% (inactive)
2,CC(C)CCn1c(N2CCc3ccccc3C2)nc2c1c(=O)[nH]c(=O)n2C,0.3% (inactive)
3,CNc1nc(Nc2ccccc2)nc(OCC(F)(F)F)n1,0.2% (inactive)
4,CC#C[C@]1(O)CC[C@H]2[C@@H]3CCC4=CC(=O)CCC4=C3[C@@H](c3ccc(N(C)C)cc3)C[C@@]21C,-2% (inactive)
5,CCOc1ccc(NC(=O)N[C@@H](CCSC)C(=O)OC)cc1,-1.8% (inactive)
6,COC(=O)c1cc(Br)c(=O)n(CCc2ccc(O)cc2)c1,1.3% (inactive)
7,CCn1nc(C(=O)O)c(=O)c2cc3c(cc21)OCO3,0.6% (inactive)
8,Cc1cnc(N)c2c(=O)oc3ccccc3c12,0.4% (inactive)
9,CCCCC(=O)O[C@]1(C(=O)CO)CC[C@H]2[C@@H]3CCC4=CC(=O)CC[C@]4(C)[C@H]3[C@@H](O)C[C@@]21C,-0.5% (inactive)
10,CCOc1cc2c3c(c1)C(C)=CC(C)(C)N3C(=O)C2=O,-2.5% (inactive)
11,COc1ccc(OCC(=O)N2c3ccc(C)cc3C3CN(C)CCC32)cc1 (stereo not given),-0.7% (inactive)
12,COC(=O)c1[nH]c2ccc(C)cc2c1NC(=O)CN1CCc2cc(OC)c(OC)cc2C1,-1.7% (inactive)
13,COc1ccc(CN2CCC(=O)NC2=O)cc1,-0.1% (inactive)
14,COc1ccc(C2=CC(=O)C=CC2=O)cc1,-1.3% (inactive)
15,COc1ccc(C(=O)NCCC2=CCCCC2)cc1[N+](=O)[O-],-1.5% (inactive)
16,O=C(NCCc1nc2ccccc2[nH]1)c1cccc(Br)c1,-1.3% (inactive)
17,COc1ccc2c(c1)c(CC(=O)O)c(C)n2C(=O)c1ccc(Cl)cc1,-1.5% (inactive)
18,CC(O)Cn1cnc2c1c(=O)n(C)c(=O)n2C (stereo not given),-0.5% (inactive)
19,Cc1cccc(Nc2ncccc2C(=O)O)c1C,-1.6% (inactive)
20,COc1ccc(C(=O)C2CCCCC2=O)cc1 (stereo not given),0.2% (inactive)

# Target: Lethal factor (Bacillus anthracis) (UniProt P15917)
# Assay: Bacillus anthracis lethal factor inhibition, microsphere flow cytometry protease assay, validation at 10 µM (AID 588461)
# Conditions: multiplex microsphere protease cleavage assay, active compounds read high
# Lethal factor (Bacillus anthracis), sequence (P15917 whole entry, looked up): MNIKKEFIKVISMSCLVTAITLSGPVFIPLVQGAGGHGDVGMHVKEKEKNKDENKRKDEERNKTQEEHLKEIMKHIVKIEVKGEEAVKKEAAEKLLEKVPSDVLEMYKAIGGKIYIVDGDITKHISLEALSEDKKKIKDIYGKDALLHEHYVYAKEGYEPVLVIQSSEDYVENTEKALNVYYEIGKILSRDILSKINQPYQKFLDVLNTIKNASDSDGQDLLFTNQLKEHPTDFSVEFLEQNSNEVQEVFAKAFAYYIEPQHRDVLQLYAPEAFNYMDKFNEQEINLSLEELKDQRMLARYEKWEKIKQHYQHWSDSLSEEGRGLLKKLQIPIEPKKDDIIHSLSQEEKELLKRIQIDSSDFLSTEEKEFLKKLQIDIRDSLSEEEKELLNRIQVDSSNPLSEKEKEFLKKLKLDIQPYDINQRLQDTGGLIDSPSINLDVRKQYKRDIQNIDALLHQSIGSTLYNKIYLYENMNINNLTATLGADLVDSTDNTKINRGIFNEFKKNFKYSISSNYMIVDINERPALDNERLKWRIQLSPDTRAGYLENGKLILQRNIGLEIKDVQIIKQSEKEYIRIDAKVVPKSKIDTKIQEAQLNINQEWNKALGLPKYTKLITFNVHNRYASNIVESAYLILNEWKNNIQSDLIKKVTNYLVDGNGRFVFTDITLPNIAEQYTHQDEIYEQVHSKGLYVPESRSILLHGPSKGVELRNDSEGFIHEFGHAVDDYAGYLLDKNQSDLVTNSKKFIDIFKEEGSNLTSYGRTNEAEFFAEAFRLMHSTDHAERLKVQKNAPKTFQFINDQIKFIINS
row,SMILES,inhibition
1,CN1C(=O)NC(c2ccc(O)cc2)C2=C1CN(c1cccc3ccccc13)C2=O (stereo not given),-10.8% (inactive)
2,CC[C@]1(O)CC2CN(CCc3c([nH]c4ccccc34)[C@@](C(=O)OC)(c3cc4c(cc3OC)N(C=O)[C@H]3[C@@](O)(C(=O)OC)[C@H](OC(C)=O)[C@]5(CC)C=CCN6CC[C@]43[C@@H]65)C2)C1 (stereo not given in full),-12.5% (inactive)
3,Cc1cc(C(=O)Nc2ccccc2C(=O)N2CCCCC2)ccc1[N+](=O)[O-],-0.1% (inactive)
4,O=c1nc2n(c3c1oc1ccccc13)Cc1ccccc1-2,-4.3% (inactive)
5,COc1cc(CC(=O)NCCc2ccc(S(N)(=O)=O)cc2)cc(OC)c1OC,6.5% (inactive)
6,CCCN(CCC)C(=O)C(CCC(=O)O)NC(=O)c1ccccc1 (stereo not given),8.6% (inactive)
7,CN1CCc2c(n(CC(O)CN(CCO)CCO)c3ccccc23)C1=O (stereo not given),-3.6% (inactive)
8,CC1(C)CC(NCc2ccccc2)CCO1 (stereo not given),1.1% (inactive)
9,O=C(O)c1cnccn1,-1.5% (inactive)
10,Cc1cc(OC(C(=O)O)c2ccccc2)c2c(C)c(Cc3ccccc3)c(=O)oc2c1 (stereo not given),1.7% (inactive)
11,Clc1cc(-c2ccc(/C=N/n3cnnc3)o2)ccc1Br,0.9% (inactive)
12,CN(C)CCOc1ccccc1Cc1ccccc1,3.4% (inactive)
13,COc1ccc(C2(CCN=Cc3ccc(N(C)C)cc3)CCOC(C)(C)C2)cc1 (stereo not given),-2% (inactive)
14,CCOC(=O)C1(CCCc2ccccc2)CCN(C2CCN(C(C)=O)CC2)CC1,-6.4% (inactive)
15,CN/C(=C/[N+](=O)[O-])NCCSCc1ccc(CN(C)C)o1,-7.4% (inactive)
16,COC(=O)C1=C(C)NC(C)=C(C(=O)OC)C1c1ccccc1[N+](=O)[O-],2% (inactive)
17,OCCN(CCO)c1nc(N2CCCCC2)c2nc(N(CCO)CCO)nc(N3CCCCC3)c2n1,8.5% (inactive)
18,CN(C)CCC(c1ccc(Br)cc1)c1ccccn1 (stereo not given),-8.1% (inactive)
19,O=c1n(CCCN2CCN(c3cccc(Cl)c3)CC2)nc2ccccn12,-1.3% (inactive)
20,C[C@]12CCC(=O)C=C1[C@H](O)C[C@@H]1[C@@H]2[C@@H](O)C[C@@]2(C)[C@H]1CC[C@]2(O)C(=O)CO,4.2% (inactive)

row,SMILES,inhibition
1,CC(C)(C)C(=O)NC(=S)NNC(=O)c1ccncc1,-3.3% (inactive)
2,CC(C)CCn1c(N2CCc3ccccc3C2)nc2c1c(=O)[nH]c(=O)n2C,4% (inactive)
3,CNc1nc(Nc2ccccc2)nc(OCC(F)(F)F)n1,-2.5% (inactive)
4,CC#C[C@]1(O)CC[C@H]2[C@@H]3CCC4=CC(=O)CCC4=C3[C@@H](c3ccc(N(C)C)cc3)C[C@@]21C,-7.2% (inactive)
5,CCOc1ccc(NC(=O)N[C@@H](CCSC)C(=O)OC)cc1,-4.6% (inactive)
6,COC(=O)c1cc(Br)c(=O)n(CCc2ccc(O)cc2)c1,-5.3% (inactive)
7,CCn1nc(C(=O)O)c(=O)c2cc3c(cc21)OCO3,0.2% (inactive)
8,Cc1cnc(N)c2c(=O)oc3ccccc3c12,-4.6% (inactive)
9,CCCCC(=O)O[C@]1(C(=O)CO)CC[C@H]2[C@@H]3CCC4=CC(=O)CC[C@]4(C)[C@H]3[C@@H](O)C[C@@]21C,-2.1% (inactive)
10,CCOc1cc2c3c(c1)C(C)=CC(C)(C)N3C(=O)C2=O,-4% (inactive)
11,COc1ccc(OCC(=O)N2c3ccc(C)cc3C3CN(C)CCC32)cc1 (stereo not given),-2.6% (inactive)
12,COC(=O)c1[nH]c2ccc(C)cc2c1NC(=O)CN1CCc2cc(OC)c(OC)cc2C1,2.1% (inactive)
13,COc1ccc(CN2CCC(=O)NC2=O)cc1,-3.5% (inactive)
14,COc1ccc(C2=CC(=O)C=CC2=O)cc1,-4.1% (inactive)
15,COc1ccc(C(=O)NCCC2=CCCCC2)cc1[N+](=O)[O-],-4.6% (inactive)
16,O=C(NCCc1nc2ccccc2[nH]1)c1cccc(Br)c1,-7.9% (inactive)
17,COc1ccc2c(c1)c(CC(=O)O)c(C)n2C(=O)c1ccc(Cl)cc1,-4.2% (inactive)
18,CC(O)Cn1cnc2c1c(=O)n(C)c(=O)n2C (stereo not given),-3.2% (inactive)
19,Cc1cccc(Nc2ncccc2C(=O)O)c1C,-4.7% (inactive)
20,COc1ccc(C(=O)C2CCCCC2=O)cc1 (stereo not given),-1.2% (inactive)

# Source: PubChem BioAssay
